# About 79,000 compounds went through this panel and 15% of them were active in at least one assay; those are over-represented in the sample as a whole. A number with no mark means an inactive call. Calls of active or inactive are those of the source. Cut-off read from the data, not from the text of the source: active = growth inhibition above about 70%; inactive = the rest.
# What was measured:
# [1] = NCI Yeast Anticancer Drug Screen. Data for the rad52 strain (AID 147);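 note: 0% = growth of vehicle-treated control cultures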; settings: S. cerevisiae rad52 mutant growth inhibition, active compounds read high
# Summary of the method: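 Measured: yeast growth inhibition. System: strain with a defined DNA damage repair alteration. Reference: vehicle-treated control cultures.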
# [2] = NCI Yeast Anticancer Drug Screen. Data for the wt1 strain (AID 149);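 note: 0% = growth of vehicle-treated wt1 cultures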; settings: S. cerevisiae wt1 strain (SPY 50644) growth inhibition, active compounds read high
# Summary of the method: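 The wt1 strain was treated with compounds, and growth was compared with vehicle-treated cultures to give inhibition.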
# [3] = NCI Yeast Anticancer Drug Screen. Data for the rad50EPP+ strain (AID 151);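 note: 0% = growth of vehicle-treated control cultures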; settings: S. cerevisiae rad50 mutant strain, active compounds read high
# Summary of the method: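 One strain with a rad50 alteration (rad50EPP+) was compound-treated, its growth then compared to that of vehicle controls.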
# [4] = NCI Yeast Anticancer Drug Screen. Data for the mgt1 strain (AID 153); settings: S. cerevisiae mgt1 mutant growth inhibition, active compounds read high
# Summary of the method: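 After exposure of the mgt1 yeast mutant to compound, growth was measured and reported as inhibition compared with vehicle controls.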
# [5] = NCI Yeast Anticancer Drug Screen. Data for the rad50 strain (AID 155);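 note: 0% = growth of vehicle-only cultures of the same strain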; settings: S. cerevisiae rad50 strain growth inhibition, active compounds read high
# Summary of the method: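 Cells are treated with compound, grown, and their growth is then scored against vehicle-only cultures of the same repair-deficient yeast strain.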
# [6] = NCI Yeast Anticancer Drug Screen. Data for the mec2-1 strain (AID 157); settings: S. cerevisiae mec2-1 strain, active compounds read high
# Summary of the method: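 Test agents were screened against the mec2-1 yeast strain, with defined DNA repair or cell cycle alteration. Growth was scored as inhibition against vehicle-only controls.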
# [7] = NCI Yeast Anticancer Drug Screen. Data for the sgs1 mgt1 strain (AID 161);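 note: 0% = growth of cultures given vehicle only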; settings: S. cerevisiae sgs1 mgt1 strain, active compounds read high
# Summary of the method: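 Genetically altered yeast, compound exposure, growth inhibition relative to vehicle.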
# [8] = NCI Yeast Anticancer Drug Screen. Data for the CLN2oe strain (AID 163);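 note: 0% = growth of vehicle-only control cultures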; settings: S. cerevisiae CLN2oe strain, active compounds read high
# Summary of the method: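 Here, growth inhibition in a cell-cycle-altered yeast strain after compound exposure was quantified against vehicle control growth.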
# [9] = NCI Yeast Anticancer Drug Screen. Data for the cln2 rad14 strain (AID 165);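 note: 0% = growth equal to vehicle treated cultures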; settings: S. cerevisiae cln2 rad14 strain, active compounds read high
# Summary of the method: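 Growth of compound-exposed yeast (cln2 rad14 genotype) measured and expressed as inhibition relative to vehicle.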
# [10] = NCI Yeast Anticancer Drug Screen. Data for the bub3 strain (AID 167); settings: S. cerevisiae bub3 mutant strain, active compounds read high
# Summary of the method: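 Part of a panel of yeast mutants defective in DNA damage repair or cell cycle regulation. Each strain is grown with compound, and inhibition is calculated relative to solvent-treated cultures.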
# [11] = NCI Yeast Anticancer Drug Screen. Data for the wt2 strain (AID 169);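 note: 0% = growth of vehicle-treated yeast cultures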; settings: S. cerevisiae wt2 strain growth inhibition, active compounds read high
# Summary of the method: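 Genetically defined yeast strains from a DNA-repair/cell-cycle panel were used. Compound-exposed yeast growth was measured, and the inhibition was calculated relative to vehicle treatment.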
# [12] = NCI Yeast Anticancer Drug Screen. Data for the mlh1 strain (AID 171);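 note: 0% = growth of vehicle-treated control cultures of the same strain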; settings: S. cerevisiae mlh1 strain growth inhibition, active compounds read high
# Summary of the method: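 Here the genetically defined yeast mutant is grown with each compound, and the extent to which its growth falls below that of vehicle-exposed cells is reported.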
# [13] = NCI Yeast Anticancer Drug Screen. Data for the sgs1 strain (AID 173);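 note: 0% = growth of vehicle-only control cultures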; settings: S. cerevisiae sgs1 mutant, active compounds read high
# Summary of the method: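 Relative growth inhibition, referenced to vehicle, was determined in a yeast strain with a defined alteration affecting DNA damage repair or cell cycle control after compound exposure.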
# [14] = NCI Yeast Anticancer Drug Screen. Data for the mlh1 rad18 strain (AID 175); settings: S. cerevisiae mlh1 rad18 strain growth inhibition, active compounds read high
# Summary of the method: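 In this whole-cell yeast screen, a strain with altered DNA damage repair is challenged with compound, and its growth is measured against matched vehicle-treated controls.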
# [15] = NCI Yeast Anticancer Drug Screen. Data for the rad18 strain (AID 177); settings: S. cerevisiae rad18 mutant growth inhibition, active compounds read high
# Summary of the method: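 Screen uses a yeast strain with a defined lesion in DNA damage repair; compound effect is read as loss of growth compared to untreated vehicle cultures.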
# [16] = at 5.0 µM (retest, dose inferred, filed as 0.5)
# [17] = at 50.0 µM (retest, dose inferred, filed as 5.0)
compound,measurement,setting,value
COc1ccc(C(=O)Oc2ccccc2Br)cc1,growth inhibition,[1]; at 1.2 µM,5%
same,growth inhibition,[1]; at 3.7 µM,6%
same,growth inhibition,[1]; at 11.0 µM,3%
same,growth inhibition,[1]; at 33.0 µM,19%
same,growth inhibition,[1]; at 100.0 µM,44%
same,growth inhibition,[2]; at 1.2 µM,-5%
same,growth inhibition,[2]; at 3.7 µM,-7%
same,growth inhibition,[2]; at 11.0 µM,-10%
same,growth inhibition,[2]; at 33.0 µM,-10%
same,growth inhibition,[2]; at 100.0 µM,-3%
same,growth inhibition,[3]; at 1.2 µM,13%
same,growth inhibition,[3]; at 3.7 µM,22%
same,growth inhibition,[3]; at 11.0 µM,26%
same,growth inhibition,[3]; at 33.0 µM,35%
same,growth inhibition,[3]; at 100.0 µM,62%
same,growth inhibition,[4]; at 1.2 µM,-8%
same,growth inhibition,[4]; at 3.7 µM,-5%
same,growth inhibition,[4]; at 11.0 µM,-7%
same,growth inhibition,[4]; at 33.0 µM,-5%
same,growth inhibition,[4]; at 100.0 µM,25%
same,growth inhibition,[5]; at 1.2 µM,8%
same,growth inhibition,[5]; at 3.7 µM,7%
same,growth inhibition,[5]; [16],5%
same,growth inhibition,[5]; at 11.0 µM,8%
same,growth inhibition,[5]; at 33.0 µM,28%
same,growth inhibition,[5]; [17],64%
same,growth inhibition,[5]; at 50.0 µM,6.6%
same,growth inhibition,[5]; at 100.0 µM,62%
same,growth inhibition,[6]; at 1.2 µM,-5%
same,growth inhibition,[6]; at 3.7 µM,-8%
same,growth inhibition,[6]; [16],-20%
same,growth inhibition,[6]; at 11.0 µM,-10%
same,growth inhibition,[6]; at 33.0 µM,-7%
same,growth inhibition,[6]; [17],8%
same,growth inhibition,[6]; at 50.0 µM,5.05%
same,growth inhibition,[6]; at 100.0 µM,20%
same,growth inhibition,[7]; [16],0%
same,growth inhibition,[7]; [17],78% (active)
same,growth inhibition,[7]; at 50.0 µM,36.1%
same,growth inhibition,[8]; at 1.2 µM,-4%
same,growth inhibition,[8]; at 3.7 µM,-12%
same,growth inhibition,[8]; at 11.0 µM,-18%
same,growth inhibition,[8]; at 33.0 µM,-14%
same,growth inhibition,[8]; at 100.0 µM,9%
same,growth inhibition,[9]; [16],0%
same,growth inhibition,[9]; [17],16%
same,growth inhibition,[9]; at 50.0 µM,-16.3%
same,growth inhibition,[10]; at 1.2 µM,3%
same,growth inhibition,[10]; at 3.7 µM,2%
same,growth inhibition,[10]; [16],18%
same,growth inhibition,[10]; at 11.0 µM,-2%
same,growth inhibition,[10]; at 33.0 µM,5%
same,growth inhibition,[10]; [17],75% (active)
same,growth inhibition,[10]; at 50.0 µM,32.4%
same,growth inhibition,[10]; at 100.0 µM,19%
same,growth inhibition,[11]; at 1.2 µM,-5%
same,growth inhibition,[11]; at 3.7 µM,-13%
same,growth inhibition,[11]; at 11.0 µM,-11%
same,growth inhibition,[11]; at 33.0 µM,-10%
same,growth inhibition,[11]; at 100.0 µM,0%
same,growth inhibition,[12]; at 1.2 µM,-1%
same,growth inhibition,[12]; at 3.7 µM,0%
same,growth inhibition,[12]; at 11.0 µM,-2%
same,growth inhibition,[12]; at 33.0 µM,8%
same,growth inhibition,[12]; at 100.0 µM,39%
same,growth inhibition,[13]; at 1.2 µM,-18%
same,growth inhibition,[13]; at 3.7 µM,-13%
same,growth inhibition,[13]; at 11.0 µM,-11%
same,growth inhibition,[13]; at 33.0 µM,3%
same,growth inhibition,[13]; at 100.0 µM,36%
same,growth inhibition,[14]; [16],5%
same,growth inhibition,[14]; [17],90% (active)
same,growth inhibition,[14]; at 50.0 µM,7.85%
same,growth inhibition,[15]; at 1.2 µM,1%
same,growth inhibition,[15]; at 3.7 µM,2%
same,growth inhibition,[15]; at 11.0 µM,1%
same,growth inhibition,[15]; at 33.0 µM,10%
same,growth inhibition,[15]; at 100.0 µM,53%

# From PubChem BioAssay (NCI)
